Results on 35 molecules are retold here after PubChem BioAssay (NCI).

The panel holds about 83,000 compounds, 20% with a hit somewhere; the sample as a whole holds those more often.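 The test compound was applied at a single concentration to cells in 96-well plates for 48 hours, and percent growth was recorded.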 Activity calls are given as the source filed them. How the source made its calls: active means growth percent below 10; inactive means the rest.

This assay concerns 786-0 renal. Nature of the assay: NCI-60 one-dose screen, 48 h (100 = growth as untreated, 0 = no growth, -100 = all killed). As to conditions: 10 µM unless noted.
Regarding `COc1ccc(OC)c(/C=N/Nc2ncnc3c2c(C)nn3C)c1`, the growth was 102% (inactive).

For `Cc1c[n+](Cc2ccc3ccccc3c2)cn1Cc1ccc2ccccc2c1`, the growth was 41% (inactive). The figure for `COc1cc(OC)c(/C=C/C(=O)c2c(OC)cccc2OC)c(OC)c1` is 16.5% (inactive); for `COC(=O)c1c(C)nc(C)c2c1C(=O)C(Br)=C(NCc1ccccc1)C2=O` it is 51.6% (inactive); for `CCNCCNc1cc(-c2ccc(C(F)(F)F)cc2)c(C#N)c2nc3ccccc3n12` it is -96.2% (active). The figure for `CSc1nc2ccccc2cc1/C=[N+](\[O-])c1ccccc1` is 74.6% (inactive); for `CC(=O)Oc1ccc(N2C(=O)C(Cl)=C(Nc3cccc(C(F)(F)F)c3)C2=O)cc1` it is 95.7% (inactive).

Take `CC(=O)Oc1ccc(C)cc1C`: the growth was 100% (inactive). Consider `O=C(Nc1ccc(Oc2cccc(Cl)c2)c(Cl)c1)c1cnccn1`, for which the growth was 44.6% (inactive). The figure for `CCC(=O)Oc1ccc(-c2ccccc2)cc1Br` is 105% (inactive); for `CCN(CC)CC(O)COc1c(Br)c(Br)c(Br)c2c1OC(C)(C)C2` (stereo not given) it is 51.3% (inactive). As to `Fc1cc2c(cc1Cl)N(c1ncnc3ccc(-c4ccc5n[nH]nc5c4)cc13)CC2`, the growth is 78.6% (inactive). The same measure for `Nc1c(C(=O)Nc2ccncc2)sc2nc3c(cc12)C(O)CCC3` (stereo not given): 93.8% (inactive); for `CCOC(=O)c1cc2c(n1Cc1cc(OC)c(OC)c(OC)c1)-c1nc(N)sc1CCC2`: 36.8% (inactive); for `Cc1ccc(Nn2c(SCC(=O)Nc3nc(-c4ccccc4)cs3)nc(C)c2C)cc1`: 82.3% (inactive). The figure for `O=C(NCc1ccc(Cl)cc1Cl)C1CCC(=O)N1c1cccs1` (stereo not given) is 94% (inactive); for `COc1cc(C2c3cc(OC(C)=O)c(OC)cc3CC3C(=O)OCC32)ccc1OC(C)=O` (stereo not given) it is 96.4% (inactive); for `CCOC(=O)c1ccc(NC(=O)c2nc(-c3cc(OC)c(OC)c(OC)c3)n(-c3ccc(Cl)cc3)n2)cc1` it is 93.5% (inactive). Consider `Cc1nc2sc(C(=O)Nc3cccc(Br)c3)c(N)c2cc1C(O)c1ccccc1` (stereo not given), for which the growth is 36.2% (inactive). As for `OB1OCc2cc(/C=C/c3cccc(C(F)(F)F)c3)ccc21`, the growth was -27.2% (active). As to `COC(=O)[C@@H](CCCCNC(=O)[C@]12CCC(C)(C)C[C@@H]1C1=CC[C@@H]3[C@@]4(C)C/C(=C/c5ccco5)C(=O)C(C)(C)[C@@H]4CC[C@@]3(C)[C@]1(C)CC2)NC(=O)[C@]12CCC(C)(C)C[C@@H]1C1=CC[C@@H]3[C@@]4(C)C/C(=C/c5ccco5)C(=O)C(C)(C)[C@@H]4CC[C@@]3(C)[C@]1(C)CC2`, the growth is 104% (inactive). The figure for `COc1c(C(=O)Nc2ccc(C)c(Br)c2)ccc2ccccc12` is 96.5% (inactive). The same measure for `COC(=O)CC[C@@H]1O[C@@H](c2cccc(C(F)(F)F)c2)[C@@H](O)[C@H]1O`: 103% (inactive); for `COc1ccc(/C=C(\C#N)n2nnc3cc(F)c(F)cc32)cc1`: 60.8% (inactive).

In the case of `CCCC/C(CC)=N\NS(=O)(=O)c1ccc([N+](=O)[O-])cc1`, the growth was 103% (inactive). `CCC(C(=O)[C@@H](C)[C@@H](O)[C@H](C)[C@@H]1O[C@@H]([C@@H](CC)C(=O)ONC(=O)c2ccccc2)CC[C@@H]1C)[C@H]1O[C@]2(C=CC(=O)[C@]3(CC[C@@](C)([C@H]4CC[C@](O)(CC)[C@H](C)O4)O3)O2)[C@H](C)C[C@@H]1C` (stereo not given in full): the growth is 9.1% (active). For `COC(=O)[C@]12CCC(C)(C)C[C@H]1[C@H]1/C(=N/OCCc3nn[nH]n3)C[C@@H]3[C@@]4(C)CC[C@H](OC(C)=O)C(C)(C)[C@@H]4CC[C@@]3(C)[C@]1(C)CC2`, the growth was 51.9% (inactive).

Turning to `N#CC(C#N)N=Nc1ccc(Br)cc1`, the growth was 35.4% (inactive). The same measure for `CCOC(=O)NC(C)C`: 95.6% (inactive); for `CCCNC(=O)Nc1ccc2cc3ccc(NC(=O)NCCC)cc3nc2c1`: 82.3% (inactive); for `C=CCN=c1sc2c(n1NC(=O)c1cc3ccc1CCc1ccc(cc1)CC3)C(=O)c1ccccc1C2=O`: -21.8% (active). The same measure for `Cc1ccc2c(n1)C(=O)C(Br)=C(CC(C)C)C2=O`: 96.3% (inactive); for `CC(C)COc1nc2c(c(=O)n(C)c(=O)n2C)n1C`: 104% (inactive); for `Cc1ccccc1/C=C/C(=O)c1cccc(OCCCCOc2cccc(C(=O)/C=C/c3ccccc3C)c2)c1`: 96.4% (inactive). The figure for `COc1ccc2cc1Oc1ccc(cc1)C[C@H]1c3c(cc4c(c3Oc3cc5c(cc3OC)CCN(C)[C@@H]5C2)OCO4)CCN1C` is 53.5% (inactive).
